The results in this text go back to PubChem BioAssay.

For experiment [1], the system named is Wnt5a (protein binding on small-molecule microarray). Nature of the experiment: Wnt5a binders on small-molecule microarray, primary screen, biophysical, 635/667 nm fluorescence (AID 1142).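 Note: fluorescence read at 667 nm with signal to noise per printed feature.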 Conditions: 635 nm fluorescence, higher = more signal.
The nature of experiment [2]: cell viability in Huh7 cells, primary screen, cytotoxicity control for HCV replication inhibitor project, CellTiter-Glo luminescence, basal, 48 h (AID 1143).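 Note: Huh7 hepatoma cells carrying a hepatitis C replication reporter with no stimulus; test concentration not given here.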 Conditions: Huh7 HCV replicon, higher = more signal, called active from +8 up or from −8 down.
Experiment [3] is described as follows: P. aeruginosa biofilm formation inhibitors, primary screen, PAO1 strain, BacTiter-Glo luminescence, LB-PBS (AID 1144). The following applies: 12 h, higher = more signal.
The nature of experiment [4]: CREB reporter modulators without forskolin, primary screen, cell-based, PC12, CRE-LacZ reporter, unstimulated (AID 1145). The following applies: no forskolin, luminescence, 4.5 h, higher = more signal, called active from +8 up or from −8 down.
Experiment [5] can be described thus: CREB reporter modulators under forskolin, primary screen, cell-based, PC12, CRE-LacZ reporter, forskolin-stimulated (AID 1146).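 Note: PC12 cells with 6xCRE LacZ reporter stimulated by forskolin 10 µM; beta-galactosidase reporter signal reflecting CREB driven transcription.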 Conditions: luminescence, 4.5 h, higher = more signal, called active from +8 up or from −8 down.
The target of experiment [6] is Streptavidin (Streptomyces avidinii) (UniProt P22629). Put plainly: streptavidin binders on small-molecule microarray, primary screen, artefact control for SMM compound annotation, biophysical, 635/667 nm fluorescence (AID 1147).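 Note: signal reflects streptavidin binding to arrayed compounds as a control protein.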 The following applies: streptavidin binding, higher = more signal.
Sequence of Streptavidin (Streptomyces avidinii) (P22629 whole entry, looked up): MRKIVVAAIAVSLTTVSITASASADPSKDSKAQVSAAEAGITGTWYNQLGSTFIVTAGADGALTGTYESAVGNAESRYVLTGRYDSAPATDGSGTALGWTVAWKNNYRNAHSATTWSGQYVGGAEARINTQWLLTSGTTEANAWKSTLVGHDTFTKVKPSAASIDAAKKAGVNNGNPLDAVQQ
Experiment [7] is described as follows: small-molecule binders of probe aInhba, primary screen, biochemical, small-molecule microarray, 635/667 nm fluorescence (AID 1148).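 Note: score merges 667nm spot fluorescence with signal-to-noise for antibody binding to printed compounds.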 The following applies: higher = more signal.
Experiment [8] concerns the target Torsin-1A (Homo sapiens) (UniProt O14656). Put plainly: torsin A binders from cell lysate, primary screen, small-molecule microarray, wild-type, 635/667 nm (AID 1149). The following applies: COS7 hTOR1A-WT lysate, 635 nm fluorescence, higher = more signal.
For experiment [9] the target is unchanged. Put plainly: small-molecule binders of mutant TOR1A in lysate, primary screen, cell lysate, small-molecule microarray, COS7 lysate, 635/667 nm fluorescence (AID 1150).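 Note: score pools 667 nm emission and signal to noise measuring lysate protein binding.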 Conditions: COS7 hTOR1A mutant lysate, 635 nm fluorescence, higher = more signal.
Experiment [10] concerns Sonic hedgehog protein (Shh). Nature of the experiment: small-molecule binders of Shh protein, primary screen, biochemical, small-molecule microarray, 635/667 nm fluorescence (AID 1151).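 Note: Shh protein binding to compounds spotted on small-molecule microarray slides; score combines spot fluorescence intensity with signal-to-noise across triplicate slides.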 The following applies: small-molecule microarray binding, 635 nm fluorescence; higher = more signal.

Structures are written as SMILES. The source made the active and inactive calls. Unless noted, the rule behind the calls is not given here.

Sequence of Torsin-1A (Homo sapiens) (O14656 whole entry, looked up): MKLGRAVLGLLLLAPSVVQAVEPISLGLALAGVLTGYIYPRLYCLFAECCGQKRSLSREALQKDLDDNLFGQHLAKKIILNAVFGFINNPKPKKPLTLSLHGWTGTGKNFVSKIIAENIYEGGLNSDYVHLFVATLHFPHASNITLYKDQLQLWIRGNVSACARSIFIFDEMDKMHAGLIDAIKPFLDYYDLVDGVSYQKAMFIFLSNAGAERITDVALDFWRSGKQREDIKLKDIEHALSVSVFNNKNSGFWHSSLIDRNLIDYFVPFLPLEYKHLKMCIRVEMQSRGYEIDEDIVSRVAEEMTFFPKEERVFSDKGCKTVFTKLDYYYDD

As for `COC(=O)C1=CC(CCCO)=CC(C2CC2)N(Cc2sc3ccccc3c2Cl)C=C1C(=O)OC` (stereo not given), the composite z-score was 0.351 in experiment [1]; 2.17 in experiment [6]; 0.19 in experiment [7]; 0.688 with Torsin-1A (Homo sapiens) [8]; 0.806 with Torsin-1A (Homo sapiens) [9]; -0.112 in experiment [10]. Further, the z-score was -3.83 (inactive) in [2], 0.989 (inactive) in experiment [3], -0.464 (inactive) in experiment [4] and 0.106 (inactive) in experiment [5].
As to `Cc1ccccc1C(O)C1C=CC2C(=O)N(C)C(=O)C2N1Nc1ccccc1` (stereo not given), the composite z-score in experiment [1] is 0.125; in experiment [6], 1.69; in experiment [7] it was 0.112; with Torsin-1A (Homo sapiens) [8] it was 0.0494; with Torsin-1A (Homo sapiens) [9] it was 0.303; in experiment [10] it was -0.0269. Besides, the z-score in experiment [2] was 0.881 (inactive); in experiment [3] it was 0.149 (inactive); in experiment [4] it was -0.522 (inactive); in experiment [5] it was -0.0967 (inactive).
Consider `O=C/C=C/c1ccc2c(c1)OCO2`, for which the composite z-score in [1] is 0.0218; in experiment [6], -0.142; in experiment [7], -0.0509; with Torsin-1A (Homo sapiens) [8], 0.219; with Torsin-1A (Homo sapiens) [9], 0.0622; in experiment [10], 0.504. In addition, the z-score in [2] is -1.95 (inactive); in [3], -1.39 (inactive); in experiment [4], -0.491 (inactive); in [5], 0.106 (inactive).
Consider `COCC(=C=CC[C@@H](O)c1ccc(CO)o1)CCO`, for which the composite z-score was 0.0507 in experiment [1]; -0.618 in experiment [6]; -0.024 in [7]; -0.117 in the experiment with Torsin-1A (Homo sapiens) [8]; -0.114 with Torsin-1A (Homo sapiens) [9]; 2.2 in experiment [10]. The z-score was -3.6 (inactive) in experiment [2], -1.23 (inactive) in [3], 0.014 (inactive) in experiment [4] and -0.845 (inactive) in [5].
As for `CC(c1ccccc1)C(O)C1C=CC2C(=O)NC(=O)C2N1Nc1ccccn1` (stereo not given), the composite z-score is 0.211 in experiment [1]; 0.0932 in experiment [6]; 0.0906 in experiment [7]; 0.763 in the experiment with Torsin-1A (Homo sapiens) [8]; 0.197 with Torsin-1A (Homo sapiens) [9]; 0.341 in [10]. For the same compound, the z-score in [2] was 1.25 (inactive); in experiment [3] it was -1.1 (inactive); in experiment [4], -0.329 (inactive); in experiment [5], -1.03 (inactive).
Regarding `O=C1c2ccccc2[C@@]2(Cc3ccccc3N(Cc3ccccc3)C2=O)[C@H](c2ccc(CO)cc2)N1C1CCCCC1`, the composite z-score is 0.149 in experiment [1]; -0.258 in experiment [6]; -0.0933 in experiment [7]; 0.177 in the experiment with Torsin-1A (Homo sapiens) [8]; -0.269 with Torsin-1A (Homo sapiens) [9]; 1.08 in [10]. For the same compound, the z-score in [2] is 0.608 (inactive); in experiment [3], 0.0703 (inactive); in [4] it was 0.0924 (inactive); in experiment [5] it was 0.0935 (inactive).
In the case of `COCCCNC(=O)[C@@]1(c2ccc([N+](=O)[O-])cc2)CC(=O)N(CC23CC4CC(CC(C4)C2)C3)[C@@H]1c1ccc(CO)cc1`, the composite z-score in [1] is 0.459; in experiment [6], 0.0765; in experiment [7] it was -0.0018; with Torsin-1A (Homo sapiens) [8], 1.02; with Torsin-1A (Homo sapiens) [9], 0.894; in experiment [10] it was 2.13. The z-score was -4.39 (inactive) in experiment [2], -1.51 (inactive) in [3], -0.179 (inactive) in experiment [4] and -0.284 (inactive) in experiment [5].
Turning to `CC(C)(C)OC(=O)CC[C@]1(C(=O)N2CCCCC2)N=C(c2ccc(OCCCO)cc2)O[C@H]1c1ccccc1N=[N+]=[N-]`, the composite z-score in [1] amounted to 0.556; in experiment [6], 1.87; in experiment [7] it was 0.813; with Torsin-1A (Homo sapiens) [8] it was 0.569; with Torsin-1A (Homo sapiens) [9], 2.11; in experiment [10], 0.837. The z-score in experiment [2] is -2.48 (inactive); in experiment [3], 0.043 (inactive); in experiment [4], 1.43 (inactive); in experiment [5], -1.57 (inactive).
Turning to `CC=CC(O)C1C=CC2C(=O)N(c3ccccc3)C(=O)C2N1Nc1ccc(C(C)C)cc1` (stereo not given), the composite z-score in [1] was 0.288; in experiment [6] it was 1.24; in experiment [7], 0.143; with Torsin-1A (Homo sapiens) [8], -0.173; with Torsin-1A (Homo sapiens) [9] it was 0.55; in [10], -0.0469. Also, the z-score in experiment [2] is 0.0547 (inactive); in [3], -0.302 (inactive); in experiment [4], 0.0501 (inactive); in experiment [5], 0.133 (inactive).
Regarding `CO[C@H]1O[C@H](CO)[C@@H](OC(=O)Nc2ccc3c(c2)OCO3)[C@H](OC(=O)Nc2ccccc2)[C@H]1OC(=O)Nc1ccccc1`, the composite z-score worked out at 0.446 in experiment [1]; 0.869 in experiment [6]; 0.0906 in experiment [7]; 0.487 in the experiment with Torsin-1A (Homo sapiens) [8]; 1.11 with Torsin-1A (Homo sapiens) [9]; 1.43 in experiment [10]. The z-score in experiment [2] was -5.46 (inactive); in [3], -0.785 (inactive); in experiment [4], 1.16 (inactive); in [5], -2.23 (inactive).
As to `Cc1cc(C)c(C(O)C2C=CC3C(=O)N(c4ccccc4)C(=O)C3N2Nc2ccc(C#N)cc2)c(C)c1` (stereo not given), the composite z-score was 0.461 in experiment [1]; 2 in [6]; 0.427 in experiment [7]; 0.221 with Torsin-1A (Homo sapiens) [8]; 1.51 with Torsin-1A (Homo sapiens) [9]; -0.438 in experiment [10]. Further, the z-score in experiment [2] is 0.287 (inactive); in experiment [3] it was -1.36 (inactive); in experiment [4] it was 0.246 (inactive); in experiment [5], 1.19 (inactive).
As to `COC(=O)[C@]1(Cc2ccccc2N=[N+]=[N-])N=C(c2ccc(OCCCO)cc2)O[C@@H]1c1ccccc1N=[N+]=[N-]`, the composite z-score in experiment [1] was -0.104; in experiment [6], 0.105; in [7], -0.0762; in the experiment with Torsin-1A (Homo sapiens) [8], -1.45; with Torsin-1A (Homo sapiens) [9], 0.283; in experiment [10], 0.765. The z-score in experiment [2] was -5.35 (inactive); in experiment [3], 0.337 (inactive); in experiment [4], 2.85 (inactive); in [5], -1.04 (inactive).
For the compound `C=C[C@H](COC(C)=O)N(Cc1ccc(OC(C)=O)c(OC)c1)S(=O)(=O)c1ccc(Br)cc1`, the composite z-score was found to be 0.714 in [1]; 1.12 in experiment [6]; 0.0219 in experiment [7]; 1.85 with Torsin-1A (Homo sapiens) [8]; 2.14 with Torsin-1A (Homo sapiens) [9]; 1.75 in experiment [10]. Further, the z-score in experiment [2] is -2.08 (inactive); in [3] it was -0.569 (inactive); in experiment [4] it was 0.195 (inactive); in experiment [5] it was -1.9 (inactive).
As for `C=CCNC(=O)[C@@H]1[C@H]2C(=O)O[C@H](c3ccccc3)[C@H](c3ccccc3)N2[C@H](c2ccccc2OCCO)[C@@]12C(=O)Nc1ccc(C#CC3=CCCCC3)cc12`, the composite z-score in [1] was determined as 0.248; in [6] it was 0.562; in experiment [7], 0.592; with Torsin-1A (Homo sapiens) [8], 0.192; with Torsin-1A (Homo sapiens) [9], 0.255; in [10] it was 1.91. Moreover, the z-score in experiment [2] is -6.58 (inactive); in [3] it was -1.43 (inactive); in experiment [4], -1.42 (inactive); in experiment [5], -1.45 (inactive).
Consider `Cc1cc(C)c(C(O)C2C=CC3C(=O)N(C)C(=O)C3N2Nc2ccccc2)c(C)c1` (stereo not given), for which the composite z-score in [1] was 0.701; in [6], 0.66; in [7], 1.55; in the experiment with Torsin-1A (Homo sapiens) [8], 0.405; with Torsin-1A (Homo sapiens) [9] it was 0.738; in experiment [10], -0.0207. In addition, the z-score in [2] is 1.06 (inactive); in experiment [3], 0.3 (inactive); in [4], 0.246 (inactive); in experiment [5], -0.354 (inactive).
